From PubChem BioAssay AID1159580 (chemical genetic matrix, 2015)
“And” between values parts separate entries of the source, which are not always exact repeats. Equal values may be shown once. The campaign covered roughly 5,500 compounds. About 2,000 (36%) were called active. Not shown: some 18% with an inconclusive outcome. Cut-off read from the data, not from the text of the source: active = normalized growth mostly below about 0.91 (no sharp cut-off); inconclusive = no clear call, values can overlap the other calls; inactive = mostly above about 0.92. Some of the results follow.

Experiment: chemical genetic growth profiling, strain panel (AID 1159580);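 note: tested at 20 µM; growth read once vehicle control cultures reached saturation at 30 °C; 1 = growth at the plate median or of vehicle wells; lower values mean less growth of the strain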
Details: S. cerevisiae deletion strains, growth OD

Measured: normalized growth

O=C(O)c1cc2cc(Cl)ccc2[nH]1
inactive: locus YAL013W, strain DEP1, active compounds read low 1.01 | locus YAL021C, strain ccr4, active compounds read low 0.995 | locus YAL026C, strain drs2, active compounds read low 0.988 | locus YAL030W, strain snc1, active compounds read low 0.989 | locus YBL061C, strain skt5, active compounds read low 0.991 | locus YBR009C, strain hhf1, active compounds read low 0.978 | locus YBR021W, strain FUR4, active compounds read low 0.998 | locus YBR023C, strain chs3, active compounds read low 0.986 | locus YBR171W, strain sec66, active compounds read low 0.986 | locus YBR229C, strain ROT2, active compounds read low 1.01 | locus YBR231C, strain swc5, active compounds read low 0.987 | locus YBR279W, strain paf1, active compounds read low 0.995 | locus YCL011C, strain gbp2, active compounds read low 0.985 | locus YCL016C, strain dcc1, active compounds read low 0.988 | locus YCL029C, strain bik1, active compounds read low 0.983 | locus YCL061C, strain MRC1, active compounds read low 0.984 | locus YCL069W, strain vba3, active compounds read low 0.993 | locus YCR088W, strain abp1, active compounds read low 0.975 | locus YDL005C, strain med2, active compounds read low 0.987 | locus YDL035C, strain GPR1, active compounds read low 1.02 | locus YDL040C, strain nat1, active compounds read low 0.989 | locus YDL074C, strain BRE1, active compounds read low 1.05 | locus YDL101C, strain DUN1, active compounds read low 1.03 | locus YDL134C, strain PPH21, active compounds read low 1.01 | locus YDL185W, strain tfp1, active compounds read low 0.973 | locus YDL192W, strain arf1, active compounds read low 0.989 | locus YDR001C, strain nth1, active compounds read low 0.981 | locus YDR069C, strain doa4, active compounds read low 0.983 | locus YDR101C, strain arx1, active compounds read low 0.971 | locus YDR137W, strain rgp1, active compounds read low 0.999 | locus YDR150W, strain NUM1, active compounds read low 1.01 | locus YDR159W, strain sac3, active compounds read low 0.977 | locus YDR162C, strain NBP2, active compounds read low 1.05 | locus YDR195W, strain ref2 0.998 | locus YDR297W, strain sur2, active compounds read low 0.997 | locus YDR318W, strain mcm21, active compounds read low 0.984 | locus YDR334W, strain swr1, active compounds read low 0.986 | locus YDR335W, strain msn5, active compounds read low 0.988 | locus YDR388W, active compounds read low 0.98 | locus YDR392W, strain spt3, active compounds read low 0.953 | locus YDR502C, strain sam2, active compounds read low 0.998 | locus YEL003W, strain gim4, active compounds read low 1 | locus YEL037C, strain rad23, active compounds read low 0.98 | locus YEL061C, strain CIN8 (second series), active compounds read low 0.981 | locus YEL061C, strain CIN8, active compounds read low 1 | locus YER015W, strain faa2, active compounds read low 0.993 | locus YER016W, strain bim1, active compounds read low 0.984 | locus YER110C, active compounds read low 0.982 | locus YER111C, strain swi4, active compounds read low 0.98 | locus YER155C, strain BEM2 (second series), active compounds read low 0.972 | locus YER155C, strain BEM2, active compounds read low 1.01 | locus YER167W, strain BCK2, active compounds read low 1.01 | locus YFR010W, strain ubp6, active compounds read low 0.986 | locus YGL078C, strain dbp3, active compounds read low 0.979 | locus YGL086W, strain mad1, active compounds read low 0.977 | locus YGL167C, strain pmr1, active compounds read low 0.988 | locus YGL173C, strain kem1, active compounds read low 0.984 | locus YGL227W, strain vid30, active compounds read low 0.973 | locus YGL240W, strain doc1, active compounds read low 0.984 | locus YGL248W, strain PDE1, active compounds read low 1.01 | locus YGL253W, strain hxk2, active compounds read low 0.994 | locus YGR078C, strain PAC10, active compounds read low 1.03 | locus YGR135W, strain pre9, active compounds read low 0.994 | locus YGR229C, strain SMI1, active compounds read low 1.02 | locus YGR252W, strain gcn5, active compounds read low 0.928 | locus YHR013C, strain ard1, active compounds read low 0.973 | locus YHR027C, strain rpn1, active compounds read low 0.988 | locus YHR030C, strain SLT2, active compounds read low 0.997 and 0.95 | locus YHR079C, strain IRE1 (second series), active compounds read low 0.984 | locus YHR079C, strain IRE1, active compounds read low 0.932 | locus YHR094C, strain hxt1, active compounds read low 0.984 | locus YHR129C, strain ARP1, active compounds read low 1.01 | locus YHR142W, strain chs7, active compounds read low 0.984 | locus YHR200W, strain rpn10, active compounds read low 0.99 | locus YIL066C, strain RNR3, active compounds read low 1.01 | locus YIL073C, strain SPO22, active compounds read low 1.02 | locus YIL125W, strain kgd1, active compounds read low 0.979 | locus YIR030C, strain dcg1, active compounds read low 0.991 | locus YJL092W, strain hpr5, active compounds read low 0.98 | locus YJL095W, strain BCK1 (second series), active compounds read low 0.983 | locus YJL095W, strain BCK1, active compounds read low 1.03 and 0.942 | locus YJL115W, strain asf1, active compounds read low 0.992 | locus YJL129C, strain trk1, active compounds read low 0.99 | locus YJL134W, strain LCB3, active compounds read low 1.01 | locus YJL154C, strain vps35, active compounds read low 0.985 | locus YJL164C, strain tpk1, active compounds read low 0.99 | locus YJL166W, strain qcr8, active compounds read low 0.995 | locus YJL168C, strain set2, active compounds read low 0.986 | locus YJL187C, strain SWE1 (second series), active compounds read low 1.02 | locus YJL187C, strain SWE1, active compounds read low 0.992 | locus YJR043C, strain POL32, active compounds read low 0.984 | locus YJR066W, strain TOR1, active compounds read low 0.903
